Data as given in PubChem BioAssay AID977624 (Broad Institute, 2014).
The campaign covered roughly 1,800 compounds. Fewer than 10 were called active. Another 44% or so got no clear call; they are omitted.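 Rule for the calls: active = compound lowering the normal-ribosome reporter at least twice as much as the humanized-ribosome reporter, growth loss under a set limit; inconclusive = no clear call, values can overlap the other calls; inactive = the rest.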 The list is a sample of the results.

Test: wild-type E. coli growth inhibition versus h34 humanized strain – h34 mutant RFP, wild-type GFP, cherry-pick, dose response (AID 977624)
Details: fluorescence, 24 h; series mostly up to 50 µM

outcome, inactive:
Cc1cccc(C)c1Nc1ncnc2ccccc12
Cc1ccc(-c2n[nH]c(S(C)(=O)=O)c2C#N)cc1
C=CCN(c1ccccc1)S(=O)(=O)c1cccc2cccnc12
Cc1nn(Cc2cccc(F)c2)c(C)c1NC(=O)c1c(Cl)cnn1C
COc1ccc(NC(=O)CCC(=O)c2cccs2)cc1S(=O)(=O)Nc1ccc(Cl)cc1
C[C@@H]1CN([C@H](C)CO)C(=O)CCCn2nncc2CO[C@@H]1CN(C)C(=O)Nc1ccc(C(F)(F)F)cc1
COc1ccccc1OCC(=O)Nc1ccc(S(=O)(=O)N2CCCCCC2)cc1
CN(C)CCCN(C(=O)CCSc1ccccc1)c1nc2cc3c(cc2s1)OCO3
CCCC(=O)N(CCc1ccc(OC)cc1)Cc1nc2ccccc2c(=O)[nH]1
Cc1ccc(NC(=O)c2c(C)noc2-c2snnc2C)cc1
COC(=O)c1sc(C(C)(C)C)cc1CS(=O)(=O)c1ccc(Cl)cc1
CCc1ccc(NC(=O)COC(=O)CCCC2=NS(=O)(=O)c3ccccc3N2)cc1
CCn1c(-c2ccccc2Cl)nn(CC(=O)Nc2ccccc2OC)c1=S
C[C@@H]1CCCCO[C@@H](CN(C)C)[C@@H](C)CN([C@@H](C)CO)C(=O)c2cc(NC(=O)Nc3cccc4ccccc34)ccc2O1
CC(C)CNc1nc(S(=O)(=O)c2ccccc2)c(Cl)s1
Cc1ccc(-c2nc(CN3CCCCC3c3cccc(F)c3)c(C)o2)o1 (centres undefined)
CCOC(=O)c1c(C)nsc1NCc1ccccc1
CC(C)CN1C(=O)c2ccc(C(=O)Nc3ccncc3)cc2C1=O
COc1cccc(C(NC(C)=O)c2nc(-c3ccccc3OC)cs2)c1 (centres undefined)
Cc1cccc(-c2ccc([C@H]3[C@H]4CN(S(=O)(=O)c5ccccc5C)CCCCN4[C@H]3CO)cc2)c1
CC(=O)Nc1cccc(NC(=O)CSc2ccc(-c3cccnc3)nn2)c1
CCOC(=O)c1cc(-c2ccc(OC)cc2)n[nH]1
CCN(CC)CCN(C(=O)c1ccc2c(c1)OCCO2)c1nc2c(Cl)cccc2s1
CN(C)Cc1nc2ccccc2c(=O)n1Cc1nc(-c2cccc([N+](=O)[O-])c2)cs1
COc1cccc(NC(=O)COC(=O)Cc2ccccc2[N+](=O)[O-])c1
CCOC(=O)Cc1nnc(NC(=O)CSc2nc3ccccc3[nH]2)s1
O=C(O)CCCCCCCCc1cn(CC2CCCCC2)nn1
O=C(Nc1ccncc1)c1ccc(S(=O)(=O)Nc2ccccc2)cc1
Cc1cccc(OCCC(=O)Nc2ccc(F)c(F)c2)c1
CCN(CC(=O)Nc1cccc(C#N)c1)CC(=O)Nc1cccc(OC)c1
C=C(C)Cn1c(=O)c2c(nc3n2CC(C)CN3Cc2ccccc2)n(C)c1=O (centres undefined)
O=S1(=O)N[C@H](Cc2ccccc2)COc2cccc(N3CCC[C@H]3CO)c21
Cc1ccccc1-n1ncc2c1CC(C)(C)CC2NC(=O)CCN1Cc2ccccc2C1=O (centres undefined)
O=C(Nc1ccc2c(c1)OCO2)c1cccc(S(=O)(=O)N2CCCC2)c1
CCOc1ccccc1NC(=O)c1ccc2ccccc2c1
CC(=O)c1c(C)nn(CC(O)COc2ccc3c(c2)CCC3)c1C (centres undefined)
Cn1nc(C(C)(C)C)c([N+](=O)[O-])c1C(=O)Nc1ccc(Br)cc1
COc1ccccc1C(=O)COC(=O)c1cccs1
Nc1nc(Nc2ccccc2F)nc(N2CCOCC2)c1[N+](=O)[O-]
O=C(c1cc(S(=O)(=O)N2CCOCC2)ccc1Cl)N1CCc2ccccc2C1
CSc1nc2nc3c(cc2c(=O)n1-c1ccccc1C)CCCC3
Cc1cc([N+](=O)[O-])nn1CC(=O)Nc1cc(F)ccc1F
Nc1ccccc1Sc1ccc(C(F)(F)F)cc1[N+](=O)[O-]
Cc1noc(C)c1COc1cccc(C(=O)N2CCc3ccccc32)c1
CCCc1nc2oc3c(NCCCN(C)C)ncnc3c2c2c1CCCC2
O=C(c1ccc2c(c1)CCN2S(=O)(=O)c1ccccc1)N1CCN(c2ccccc2)CC1
O=C(O)c1ccc(-c2nc(-c3ccccc3)cs2)cc1
CCc1ccc2nc(N(CCCN(C)C)C(=O)c3ccc4c(c3)OCCO4)sc2c1
Nc1ncncc1-c1ccc(Cl)cc1
CC(=O)Nc1ccc(S(=O)(=O)Nc2cccc(-c3nc4cc(C)ccc4o3)c2)cc1
OCCN(Cc1ccccc1)Cc1ccc(F)c(F)c1
COC(=O)c1ccccc1NC(=O)c1ccc2c(c1)CC(C)O2 (centres undefined)
O=C(CN1CCCCC1)Nc1ccccc1-c1ccccc1
Cc1cc(C(=O)OCC(=O)Nc2cccc(S(N)(=O)=O)c2)c2ccccc2n1
COc1cccc(S(=O)(=O)N2CCCCN3[C@H](CO)[C@H](c4ccc(C#CC(C)C)cc4)[C@@H]3C2)c1
Cc1sc(NC(=O)CN2CCOCC2)nc1-c1ccc2c(c1)CCN2S(=O)(=O)c1ccccc1
Cc1ccc2nc(SCC(=O)c3ccc4c(c3)NC(=O)CO4)[nH]c2c1
COc1cccc(NC(=O)CN(C)CC(=O)Nc2ccc(Br)cc2)c1
COc1ccc(S(=O)(=O)N(C)C)cc1NC(=O)c1ccc2c(c1)NC(=O)C(C)S2 (centres undefined)
COc1cc(-c2cc3nc(NCCc4ccncc4)ccn3n2)cc(OC)c1OC
N#Cc1ccc(OCC(=O)N2CCN(S(=O)(=O)c3ccc(Cl)s3)CC2)cc1
Cc1ccc(NC(=O)c2ccc([N+](=O)[O-])o2)c(C)c1
COc1ccc(Cn2c(=O)c3[nH]cnc3n(-c3ccc(C)cc3)c2=O)cc1
S=C1SCN(Cc2cccnc2)CN1Cc1ccccc1
CCOc1ccc(CCNC(=O)CCn2ccc3cc(S(=O)(=O)N4CCCC4)ccc32)cc1
O=C(c1ccc(N2CCCCC2)c([N+](=O)[O-])c1)N1CCN(c2ccccn2)CC1
CN(C(=O)COc1ccccc1C(=O)NCCOc1ccccc1)c1ccccc1
CN(C(=O)c1ccc(F)cc1)c1ccc(OCC(=O)Nc2ccccc2C(=O)O)cc1
CC(CCC(=O)O)C1CC[C@@]2(C)C3C(=O)CC4C(C)(C)C(O)CC[C@]4(C)C3C(=O)C[C@]12C (some centres undefined)
CCOc1ccc2nc(SCC(=O)Nc3cccc(S(=O)(=O)NC4=NCCCCC4)c3)[nH]c2c1
COc1ccc(-c2nnc(COc3ccc(Br)cc3C)o2)cc1
Cc1cccc(C)c1-n1nnnc1C1(C)CCC(=O)N1Cc1cccs1 (centres undefined)
CCCC(=O)Nc1sc2c(c1C(=O)Nc1ccccn1)CCCC2
COc1ccc(NC(=O)c2cccs2)cc1C(=O)N1CCN(c2ccccc2)CC1
CC(C)Nc1nnc(SCC(=O)Nc2sccc2C#N)s1
COc1cc(NC(=O)c2ccc(Cl)cc2)c(OC)cc1NC(=O)CN1CCCCC1
CN(C)CCCN(C(=O)COc1ccc(Cl)cc1)c1nc2ccc(F)cc2s1
Cc1cccc(CSCC(=O)N2CCN(S(=O)(=O)c3ccccc3C#N)CC2)c1
COc1cc(OC)cc(C(=O)Nc2ccc(C(=O)Nc3ccccc3OC)cc2)c1
CC(C)Oc1ccc(C(=O)Nc2cccc3cccnc23)cc1
CC(C)CC#Cc1ccc2c(c1)O[C@@H](CN(C)Cc1ccccn1)[C@H](C)CN([C@H](C)CO)S2(=O)=O
CCCC(=O)Nc1cccc(C(=O)Nc2ccccc2OCC)c1
CC(C)(Nc1ccccc1)C(=O)c1ccccc1
COC(=O)c1ccccc1OCCOCCOc1cccc2ccc(C)nc12
Nc1ccccc1Nc1ccc([N+](=O)[O-])cc1[N+](=O)[O-]
Cc1ccccc1CSc1nnc(-c2ccncc2)o1
O=C(CCNc1cccc(Cl)c1)c1cccs1
C[C@@H]1CCCCO[C@@H](CN(C)C)[C@@H](C)CN([C@H](C)CO)C(=O)c2cc(NC(=O)Nc3cccc4ccccc34)ccc2O1
Cc1ccc(C2NC(c3ccc(C)cc3)C(C)C(=O)C2C)cc1 (centres undefined)
Cc1ccc(-c2c[n+](CC(=O)OCc3ccccc3)c3n2CCC3)cc1
Cc1noc(C)c1NC(=O)Nc1ccc2c(c1)C(=O)N([C@@H](C)CO)C[C@H](C)[C@H](CN(C)C(=O)Nc1ccc3c(c1)OCO3)OCCCC[C@H](C)O2
COc1ccc(-c2cc(C(=O)N(C)CCc3ccc(OC)c(OC)c3)c3ccccc3n2)cc1
c1ccc(Sc2ncnc3ccccc23)cc1
Cc1nc(SCC(=O)Nc2ccc3c(c2)OCCO3)nc(C)c1C
CCCN(Cc1ccco1)S(=O)(=O)c1ccc(OC)c(OC)c1
CCOC(=O)c1cc(C)nc(N2CCCCC2)c1C#N
Cn1cc(CN2CCCC(C(=O)c3cccs3)C2)c(-c2cccc(Cl)c2)n1 (centres undefined)
Nc1nc(-c2cc(-c3ccccc3)no2)cs1
Cc1cccc(C(=O)NCC(=O)NCCSc2ccc(Br)cc2)c1
N#CCC(=O)Nc1ccc(C(=O)OCC(=O)Nc2ccc3ccccc3c2)cc1
CCOc1cc(/C=C(\CC(=O)O)c2nc3ccccc3s2)ccc1OC
COc1ccc(-c2nc3ccc(Cl)cn3c2Cc2cccc(F)c2)cc1OC
COC(=O)c1sccc1NC(=O)Cn1nnc(-c2ccccc2C)n1
CCOc1ccc2nc(NC(=O)CSc3nc(SC)ns3)sc2c1
